Measured values from the supplement of paper PMC10498489.
About 330 (14%) of roughly 2,300 compounds showed activity. Only a sample is shown. A number with no mark means an inactive call.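 How the source made its calls: active = median modified Z-score above 1.96; inactive = 1.96 or below.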

tested on: HepG2 Srxn1-GFP reporter cells (+30 nM CDDO-Me); experiment: Srxn1-GFP intensity median modified Z-score relative to plate median; higher = stronger NRF2 / oxidative stress reporter activation, active = hit call of the paper; conditions: 10 µM; exposure time: 24h
Method in brief: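 HepG2 Srxn1-GFP BAC reporter cells (20,000 per well, 96-well plates) were co-exposed to an NRF2 activator at 30 nM and compound at 10 μM (≤0.1% DMSO) for 24 h in three replicate plates. After formaldehyde fixation and Hoechst staining, confocal images were analysed per cell for cytoplasmic GFP, excluding images with under 100 cells. The value is the median over replicates of the per-plate modified Z-score of GFP intensity. Scaling used 1.4826 × median absolute deviation.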

| Structure (SMILES) | Srxn1-GFP intensity median modified Z-score |
| --- | --- |
| CC1CN(C(=O)CSc2nc3ccc(Br)cc3c3nc(=O)c(-c4ccccc4)nn23)CC(C)O1 (configuration not stated) | 2.28 (active) |
| C=CCSCC(N)C(=O)O (configuration not stated) [euspeclibcmpd1339] | -0.44 |
| C#C[C@]1(O)CCC2C3CCc4cc(OC5CCCC5)ccc4C3CC[C@@]21C (some centres not stated) [euspeclibcmpd466] | 0.485 |
| COc1cc(O)c2c(=O)cc(-c3ccc(O)cc3)oc2c1 [euspeclibcmpd2253] | 0.0845 |
| COc1ccc2c(c1)C(=O)/C(=C\c1ccc(OC)c(O)c1)CO2 | 3.46 (active) |
| COc1cc(OC)c2c(=O)c(-c3ccccc3)c(C)oc2c1OC [euspeclibcmpd2303] | 1.35 |
| O=C1C=Cc2c(c(O)c3ccccc3c2O)C1=O [euspeclibcmpd1683] | 0.752 |
| CN(C)c1ccc(C(=C2C=CC(=[N+](C)C)C=C2)c2ccc(N(C)C)cc2)cc1 [euspeclibcmpd139] | 8.6 (active) |
| CS(=O)(=O)c1ccc(N)cc1 | 0.342 |
| CCc1cn(C2OCC(O)C2CO)c(=O)[nH]c1=O (configuration not stated) [euspeclibcmpd543] | -0.196 |
| CCCCCN=C(N)NN=Cc1c[nH]c2ccc(OC)cc12 [euspeclibcmpd723] | -0.285 |
| CC(C)(ON=C(C(=O)NC1C(=O)N2C(C(=O)O)=C(C[n+]3ccccc3)CSC12)c1csc(=N)[nH]1)C(=O)O (configuration not stated) [euspeclibcmpd603] | -0.205 |
| COc1cc(-c2coc3cc(O)c(OC)c(O)c3c2=O)cc(O)c1OC [euspeclibcmpd1394] | 1.24 |
| CC(C)[N+]1(C)C2CC[C@H]1C[C@@H](OC(=O)C(CO)c1ccccc1)C2 (some centres not stated) [euspeclibcmpd162] | 0.508 |
| O=C(N/N=C/c1ccc([N+](=O)[O-])o1)c1ccc(Br)cc1 | 4.87 (active) |
| Cc1c2oc3c(C)ccc(C(=O)OC(C)C4NC(=O)C(C(C)C)N(C)C(=O)CN(C)C(=O)C5CCCN5C(=O)C(C(C)C)NC4=O)c3[nH]c-2c(C(=O)OC(C)C2NC(=O)C(C(C)C)N(C)C(=O)CN(C)C(=O)C3CCCN3C(=O)C(C(C)C)NC2=O)c(=N)c1=O (configuration not stated) [euspeclibcmpd955] | -2.39 |
| COc1ccc(Cc2c[nH]c(=N)[nH]c2=N)cc1OC [euspeclibcmpd456] | -0.0911 |
| CC(=O)[C@@]1(O)CCC2C3CC=C4CC(=O)CC[C@]4(C)C3CC[C@@]21C (some centres not stated) [euspeclibcmpd1279] | -0.195 |
| CC(=O)S[C@@H]1C=C2CC(=O)CC[C@]2(C)[C@H]2CC[C@@]3(C)[C@@H](CC[C@@]34CCC(=O)O4)C12 (some centres not stated) [euspeclibcmpd269] | -0.784 |
| Oc1cc2c(cc1O)=C1c3ccc(O)c(O)c3OCC1(O)C=2 (configuration not stated) [euspeclibcmpd1969] | -0.521 |
| COc1ccc2c(=O)cc(-c3ccccc3OC)oc2c1 [euspeclibcmpd2182] | 0.253 |
| CNC(C)[C@@H]1CC[C@@H](N)[C@@H](OC2[C@@H](N)C[C@@H](N)[C@H](OC3OC[C@](C)(O)[C@H](NC)[C@H]3O)[C@H]2O)O1 (some centres not stated) [euspeclibcmpd820] | -0.00227 |
| COc1ccc(C=CC(=O)c2cc(O)ccc2O)cc1 [euspeclibcmpd1400] | -0.058 |

| Structure (SMILES) | Srxn1-GFP intensity median modified Z-score |
| --- | --- |
| CNCCCN1c2ccccc2CCc2ccccc21 [euspeclibcmpd86] | 1.22 |
| CC(=O)OCC(=O)C1CCC2C3CC=C4C[C@@H](O)CC[C@]4(C)C3CC[C@]12C (some centres not stated) [euspeclibcmpd1443] | 0.217 |
| COc1ccc2oc(-c3ccccc3OC)cc(=O)c2c1 [euspeclibcmpd1670] | 3.62 (active) |
| CC1(C)[C@@H]2CC[C@]1(C)C(=O)C2 [euspeclibcmpd42] | -0.12 |
| CO[C@@]1(NC(=O)CSCC#N)C(=O)N2C(C(=O)O)=C(CSc3nnnn3C)CSC21 (some centres not stated) [euspeclibcmpd2252] | 1.04 |
| N=c1c2ccccc2[nH]c2ccccc12 [euspeclibcmpd350] | 15 (active) |
| CCOC(=O)C(CCc1ccccc1)NC(C)C(=O)N1C(C(=O)O)C[C@@H]2CCC[C@@H]21 (stereo partly drawn) [euspeclibcmpd722] | -0.468 |
| COC(=O)C1=C(C)N=C(C)C(C(=O)OC)C1c1ccccc1[N+](=O)[O-] (stereo not drawn) [euspeclibcmpd208] | -0.363 |
| NC(C(=O)NC1C(=O)N2C(C(=O)O)=C(Cl)CSC12)c1ccccc1 (configuration not stated) [euspeclibcmpd343] | -0.608 |
| Nc1ccc(S(=O)(=O)Nc2ccc([N+](=O)[O-])cc2)cc1 | 1.07 |
| CC(C)c1nc(CN(C)C(=O)NC(C(=O)N[C@@H](Cc2ccccc2)C[C@H](O)[C@H](Cc2ccccc2)NC(=O)OCc2cncs2)C(C)C)cs1 (stereo partly drawn) [euspeclibcmpd486] | 0.333 |
| CC(=O)O[C@]1(C(C)=O)CCC2C3=CC(Cl)=C4CC(=O)CC[C@]4(C)C3CC[C@@]21C (some centres not stated) [euspeclibcmpd746] | -0.232 |
| OC[C@@H](O)[C@@H](O)[C@H](O)[C@@H](O)CO [euspeclibcmpd2147] | -0.0321 |
| O=C(O)CC(O)(CC(=O)O)C(=O)O [euspeclibcmpd2462] | 0.449 |
| CN1CCN(C2N=c3cc(Cl)ccc3=Nc3ccccc32)CC1 (configuration not stated) [euspeclibcmpd804] | 0.387 |
| COc1cc([C@H]2Oc3cc(C4Oc5cc(O)cc(O)c5C(=O)C4O)ccc3O[C@@H]2CO)ccc1O (some centres not stated) [euspeclibcmpd2298] | -0.00238 |
| CC/C(=C(\c1ccccc1)c1ccc(OCCN(C)C)cc1)c1ccccc1 [euspeclibcmpd285] | 43.4 (active) |
| Cc1c(NC(=O)CCc2cccnc2)c(=O)n(-c2ccccc2)n1C | 1.03 |
| C[C@@H]1CC2C3CC=C4CC(=O)C=C[C@]4(C)[C@@]3(Cl)[C@@H](O)C[C@]2(C)[C@@]1(OC(=O)c1ccco1)C(=O)CCl (stereo partly drawn) [euspeclibcmpd756] | 2.37 (active) |
| CC1(C)O[C@@H]2CC3C4CC(F)=C5CC(=O)C=C[C@]5(C)[C@@]4(F)[C@@H](O)C[C@]3(C)[C@]2(C(=O)CO)O1 (stereo partly drawn) [euspeclibcmpd129] | 0.0501 |
| CC(C)(C)NCC(O)COc1cccc2c1CCCC2=O (configuration not stated) [euspeclibcmpd764] | -0.976 |
| CC(C)(O)c1ccccc1CC[C@@H](SCC1(CC(=O)O)CC1)c1cccc(/C=C/c2ccc3ccc(Cl)cc3n2)c1 [euspeclibcmpd2362] | 8.32 (active) |
| NC(Cc1cc(I)c(Oc2cc(I)c(O)c(I)c2)c(I)c1)C(=O)O (configuration not stated) [euspeclibcmpd345] | -0.572 |

| Structure (SMILES) | Srxn1-GFP intensity median modified Z-score |
| --- | --- |
| CC1=C(/C=C/C(C)=C/C=C/C(C)=C/C=C/C=C(C)/C=C/C=C(C)/C=C/C2=C(C)C(=O)CCC2(C)C)C(C)(C)CCC1=O [euspeclibcmpd1669] | -0.405 |
| CC(=O)OCC(=O)[C@@]1(O)CCC2C3CC=C4CC(=O)C=CC4(C)C3[C@@H](O)C[C@@]21C (some centres not stated) [euspeclibcmpd242] | -0.458 |
| CN(C)CCCN1c2ccccc2Sc2ccc(Cl)cc21 [euspeclibcmpd59] | 0.609 |
| CCCCCCCCCCCCCCCC(=O)OCC(O)c1oc(O)c(O)c1O (configuration not stated) [euspeclibcmpd862] | -0.777 |
| O=C(O)C(O)[C@H](O)[C@H](O)[C@H](O)[C@H](O)CO (some centres not stated) [euspeclibcmpd2445] | -0.00236 |
| O=C(OOC(=O)c1ccccc1)c1ccccc1 [euspeclibcmpd511] | -0.314 |
| OC[C@H]1O[C@@](CO)(O[C@@H]2O[C@H](CO)[C@@H](O)[C@H](O)[C@H]2O)[C@@H](O[C@@H]2O[C@H](CO)[C@@H](O)[C@H](O)[C@H]2O)[C@@H]1O [euspeclibcmpd1323] | 0.146 |
| Cc1ccc(Cl)c2cccnc12 | 1.45 |
| Cn1c(SC2CCCCC2=O)nnc1-c1cccc(Br)c1 (configuration not stated) | 4.66 (active) |
| CC1(C)C(=O)C=C[C@@]2(C)C1CC(=O)[C@]1(C)C2CC[C@@]2(C)[C@H](c3ccoc3)OC(=O)C3O[C@]321 (some centres not stated) [euspeclibcmpd1588] | 13 (active) |
| O=C1C[C@@H](c2ccc(O)cc2)Oc2cc(O)cc(O)c21 [euspeclibcmpd1328] | 0.815 |
| O=C(O)CC(O)(CC(=O)O)C(=O)O [euspeclibcmpd2464] | -0.363 |
| CN(C)CCN(Cc1ccc(Cl)cc1)c1ccccn1 [euspeclibcmpd1219] | -0.833 |
| C=C(C)[C@@H]1CC[C@]2(CO)CC[C@]3(C)[C@H](CCC4[C@@]5(C)CC[C@H](O)C(C)(C)C5CC[C@]43C)C12 (stereo partly drawn) [euspeclibcmpd1538] | 10.7 (active) |
| COc1ccc2oc(-c3ccccc3OC)cc(=O)c2c1 | 0.553 |
| COc1cccc2c(O)c3c(O)c4c(c(O)c3c(O)c12)=C(O[C@H]1C[C@H](N)[C@H](O)[C@H](C)O1)C[C@](O)(C(C)=O)C=4 [euspeclibcmpd83] | 0.648 |
| CSCCC(NC(=O)[C@H](Cc1c[nH]c2ccccc12)NC(=O)CCNC(=O)OC(C)(C)C)C(=O)N[C@@H](CC(=O)O)C(=O)N[C@@H](Cc1ccccc1)C(N)=O (some centres not stated) [euspeclibcmpd918] | -0.345 |
| CC(C)(O)CC[C@@H](O)[C@](C)(O)[C@@H]1CC[C@@]2(O)C3=C(CC[C@]12C)[C@@]1(C)C[C@H](O)[C@H](O)CC1C(=O)C3 (some centres not stated) [euspeclibcmpd1686] | 0.91 |
| O=C(CCc1ccc(O)cc1)c1c(O)cc(O)cc1O[C@@H]1O[C@H](CO)[C@@H](O)[C@H](O)[C@H]1O [euspeclibcmpd1493] | -0.343 |
| CCCCCN(C)CCC(O)(P(=O)(O)O)P(=O)(O)O [euspeclibcmpd2308] | -0.118 |
| Cc1nc(COP(=O)(O)O)cc2c1[O][Mn][O]c1c(cc(COP(=O)(O)O)nc1C)CN(CC(=O)O)CCN(CC(=O)O)C2 [euspeclibcmpd2441] | 1.06 |
